Source: PubChem (Broad Institute)
aSyn 5UTR act: Activators via SNCA 5'UTR binding, MLPCN | alpha-synuclein 5'UTR reporter, activators screen | 7.1% of 300,000 active | activity score, % (tested at 7.5 µM), hits read low; in the data active means activity score below about -60%
An asterisk follows results filed as active. These entries were drawn from the full list.

SMILES	aSyn 5UTR act
CC1CCC(=C(C#N)c2nc(-c3cc4ccccc4oc3=O)cs2)CC1 (configuration not stated)	-258.5*
O=C(NC1CCCCC1)c1ccc2c(c1)OCO2	-93.3*
COc1ccc2c(c1)C(C)=CC(C)(C)N2S(=O)(=O)c1ccc(C)cc1	-62.6*
CC1CCCCN1C(=O)c1cc(-c2ccc(Cl)c(Cl)c2)on1 (configuration not stated)	-221.7*
O=c1sc2ccccc2n1COc1ccc(Cl)cc1	-89.6*
CCSc1nnc(NC(=O)c2ccccc2)s1	-94.5*
Cc1ccc2c(c1)COc1c3ccc(C(=O)NCCO)cc3nn1-2	-157.6*
CCCCN1C(=O)/C(=C/C=C2/CC(C)(C)CN2C)SC1=S	-133.8*
CC(C)NC(=O)CSc1nc(-c2ccccc2)cs1	-159.6*
CCN1CCN(c2cc(C)c3cc(NC(=O)c4ccc(Br)o4)ccc3n2)CC1	-84.5*
COc1cccc(C2=N/C(=C\N(C)C)C(=O)O2)c1	-133.0*
Cc1ccc(N2C(=O)c3ccccc3NC2C(C)Cc2ccc3c(c2)OCO3)cc1 (configuration not stated)	-67.7*
Cc1nc(NC(=O)c2cncc(Br)c2)ccc1Br	-108.8*
Cc1cc(C)nc(NC(=O)/C=C/c2ccc3c(c2)OCO3)c1	-206.9*
O=C(Nc1ncc(Cc2cccc(Cl)c2)s1)c1cccs1	-192.4*
COc1ccc2c(c1)Cc1sc(NC(=O)c3cccs3)nc1-2	-242.4*
CC(=O)c1cccc(NC(=O)c2sc(Cl)nc2C)c1	-65.4*
Cc1ccc(NC(=O)COC(=O)c2cccc3c2C(=O)c2ccccc2C3=O)c(C)c1	51.7
CS(=O)(=O)c1ccc2nc(NC(=O)Nc3ccccc3F)sc2c1	-108.8*
COc1ccccc1-c1c(C#N)c(N)nc2c1CCc1ccccc1-2	-196.3*
COc1cccc(NC(=O)c2nnn(Cc3ccc(Br)cc3F)c2N)c1	-80.3*
COc1ccc(C(=O)N2CCN(Cc3ccc4c(c3)OCO4)CC2)cc1[N+](=O)[O-]	46.4
O=c1[nH]c2ccccc2nc1CCc1ccccc1	-89.7*
O=C(c1ccc(Br)cc1)C(CN1CCOCC1)c1ccccc1 (configuration not stated)	-152.2*
COC(=O)c1c(-c2cccnc2)csc1NC(=O)c1cc(C)on1	-231.2*
SMILES	aSyn 5UTR act
CSc1ccccc1-c1nc(-c2ccncc2)no1	-194.6*
C=C(C)CSc1nncn1/N=C/c1ccc(OC)cc1	-187.0*
COc1ccc2c(c1)Cc1sc(NC(C)=O)nc1-2	-169.1*
COc1ccc(S(=O)(=O)Nc2ccccc2OC)cc1NC(=O)c1cc2ccccc2oc1=O	-158.9*
CCCOc1cccc(C(=O)NC(=S)Nc2ccc(N3CCN(C)CC3)cc2)c1	-68.8*
COc1ccc2oc(C(=O)OCC(=O)/C(C#N)=C(\C)N)c(C)c2c1	-81.3*
COc1cc(NC(=O)n2ncc3cc(Cl)ccc32)cc(OC)c1	-185.9*
CC1CC1C(=O)OCc1cc(=O)n2cc(Br)ccc2n1 (configuration not stated)	-148.0*
CCOc1ccc(NC(=O)Nc2ccon2)cc1	-116.5*
CC(C)(C)n1cnc2cc(NC(=O)c3ccc(Cl)cc3)ccc21	-138.1*
O=C(NC1CCCCC1)c1ccc([N+](=O)[O-])o1	-79.4*
CC1CCN(S(=O)(=O)c2ccc(C(=O)Nc3nnc(-c4ccco4)o3)cc2)CC1	61.2
Fc1ccc(-n2nnc(-c3ccnc4ccccc34)n2)cc1	-153.5*
COc1ccccc1N=C(C)C1=C(O)CC(c2ccccc2)CC1=O (configuration not stated)	121.7
CC1Oc2ccccc2N(CC(=O)NCc2ccccc2)C1=O (configuration not stated)	-90.6*
N/C(=N\OC(=O)c1cccs1)c1cccc(Br)c1	-128.2*
N#C/C(=C\c1ccc(-c2nc3ccccc3s2)o1)C(N)=O	-71.4*
N#Cc1ccc(-c2csc(NC3=NCCCCC3)n2)cc1	-72.6*
CS(=O)(=O)N1N=C(c2ccc(Br)cc2)CC1c1ccc2c(c1)OCO2 (configuration not stated)	-321.9*
Oc1ccccc1C(Nc1nccs1)c1ccc2cccnc2c1O (configuration not stated)	76.9
S=C(Nc1ccccn1)Nc1ccccc1Cl	-83.0*
Cc1nc(NC(=O)c2cnccn2)ccc1Br	-101.2*
O=C(NCc1ccco1)c1cc(-c2cccc(Cl)c2)on1	-91.6*
COc1ccc(C(=O)Nc2nnc(C(F)(F)F)s2)cc1	-143.9*
COc1ccc2nc(C)cc(Nc3ccc(N4CCN(C)CC4)cc3)c2c1	-87.2*
SMILES	aSyn 5UTR act
O=C(NC1=NCCS1)c1sc2cc(F)ccc2c1Cl	-191.0*
O=C(Nc1ccccc1)N(CCCN1CCOCC1)Cc1ccccc1F	-84.2*
Cc1cc(C)c2c(N)c(C(=O)Nc3ccc(C)c(C)c3)sc2n1	-63.0*
C/C(=C\C(=O)c1ccccc1)Nc1ccc(O)cc1	-102.2*
CC(=O)c1cccc(NC(=O)c2cnn3ccccc23)c1	-106.3*
O=C(CSc1ccc(-c2ccc(-n3cccn3)cc2)nn1)Nc1ccccc1F	-141.4*
c1ccc(SCc2nc3ccccc3[nH]2)cc1	-133.0*
Cc1ccc(/C=N/NC(=O)Cc2ccc(Cl)cc2)c(O)c1	66.4
CCCCOc1ncnc2c1[nH]c1ccc(OC)cc12	-213.9*
COc1ccc(-c2ccc(C3C(C#N)=C(N)Oc4n[nH]c(C)c43)o2)cc1 (configuration not stated)	-65.2*
Cc1[nH]nc(Nc2ccc(Br)cc2)c1[N+](=O)[O-]	-163.5*
COc1cc2ccccc2cc1C(=O)Nc1ccc(Cl)cn1	-111.1*
